Drawing on PubChem BioAssay AID2314 (National Center for Advancing Translational Sciences (NCATS), 2010), this text covers max response for 96 compounds.

The campaign covered roughly 300,000 compounds. About 37,000 (12%) were called active. Rule as the data show it: active = max response mostly above about 13% (no sharp cut-off); inactive = mostly below about 14%. Only a selection was taken, and actives are over-represented in it overall.

The nature of this assay: Cycloheximide Counterscreen for Small Molecule Inhibitors of Shiga Toxin. Also: read at 38.3 µM for the half of the compounds with a filed dose; 0% is about no effect. The following applies: cell reporter, cycloheximide protein synthesis inhibition counterscreen; active compounds read high. A general note: The purpose of a counterscreen is to sort out artefacts and off-target activity.
Regarding `Cc1cc(C)c(S(=O)(=O)NCC2CCC(C(=O)NCc3ccc4c(c3)OCO4)CC2)c(C)c1` (stereo unspecified), the max response is -0.416% (inactive).
In the case of `COc1ccccc1NC(=O)CCC(=O)N1CC(C)Oc2ccc(C)cc21` (stereo unspecified) it was -2.59% (inactive); in that of `O=C(Cc1ccc(F)cc1)NC1CCCC1`, 5.3% (inactive); in that of `O=C(CCSc1ccccc1)N1CCN(c2ccccc2F)CC1`, 48.8% (active).
For `NS(=O)(=O)c1ccc(CCNC(=O)c2nc(CS(=O)(=O)c3ccc(Cl)cc3)no2)cc1` the value was -2.33% (inactive); for `O=C(Nc1ccc(F)cc1)c1ccc(S(=O)(=O)NCc2cccnc2)cc1`, 13% (inactive).
In the case of `COc1ccc(C2Nc3ccccc3C(=O)N2c2ccc(Cl)cc2)cc1Cn1cc([N+](=O)[O-])cn1` (stereo unspecified) it was 46.2% (active); in that of `CCCn1c(=N)n(CC(=O)c2ccc(Cl)c(Cl)c2)c2ccccc21`, -0.499% (inactive).
For `Cc1nnsc1C(=O)NCc1c(F)cccc1Cl`, the max response is 8.44% (inactive).
For `COC(=O)c1[nH]c2ccccc2c1NC(=O)CN1CCCc2ccccc21` the value was 13.2% (inactive); for `O=C(/C=C/c1cccc(C(F)(F)F)c1)N1CCN(c2ccccn2)CC1`, 2.61% (inactive); for `O=C(NC1CCCCC1)C1c2ccccc2C(=O)N1Cc1ccco1` (stereo unspecified), 0.684% (inactive).
On to `CCOC(=O)c1cc2cc(C)ccc2[nH]1`, for which the max response was 39.7% (active).
In the case of `O=C(Cn1c(=O)n(CC2CS2)c2ccccc21)N1CCCCC1` (stereo unspecified) it was 0.367% (inactive); in that of `CC(=O)Nc1ccc(Oc2ccc3c(c2)C(=O)NC3=O)cc1`, -1.54% (inactive); in that of `Fc1ccccc1CNC(=S)Nc1ccc(Cl)cc1`, 6.56% (inactive).
In the case of `CC(=O)c1ccc(NC(=O)CSC(=S)N2CCCC2)cc1` it was 20.5% (active).
For `CNC(=O)NCCN1CCCC1=O` the value was -5.85% (inactive).
As for `Cn1nccc1C(=O)NC1CCCc2c1cnn2-c1ccc(F)cc1F` (stereo unspecified), the max response was -0.526% (inactive).
Turning to `O=C(c1ccccc1F)N1CCN(S(=O)(=O)c2ccc(Br)cc2)CC1`, the max response is -10.6% (inactive).
With `O=[N+]([O-])/C=C/c1ccc2c(ccn2Cc2ccccc2)c1`, the max response is -1.88% (inactive).
For `CCc1ccc(OCC(=O)N(Cc2ccccc2)C2CCS(=O)(=O)C2)cc1` (stereo unspecified) the value was -3.33% (inactive).
Consider `CN1CCN(Cc2nc3cc(NC(=O)COc4ccc([N+](=O)[O-])cc4)ccc3n2C)CC1`, for which the max response was -3.77% (inactive).
Turning to `COc1ccc(CCNC2=CC(=O)CC(C)(C)C2)cc1`, the max response was 17% (inactive).
In the case of `O=C(c1cc(-c2cccc(O)c2)on1)N1CCc2ccccc2C1` it was 7.88% (inactive); in that of `Cc1c(C(=O)NCC(c2ccco2)N2CCCC2)oc2ccc(Cl)cc12` (stereo unspecified), 37.1% (active).
For `Cc1cccc(-c2nc3c(c(SCC(=O)N4CCOCC4)n2)CCCC3)c1` the value was -3.15% (inactive); for `O=C(CSc1nc2nccnc2c(=O)n1Cc1cccs1)Nc1ccccc1F`, 18.8% (inactive).
Take `CCc1ccc(NC(=O)NC(C)c2ccc3c(c2)OCO3)cc1` (stereo unspecified): the max response was 0.596% (inactive).
With `COc1cc(CN2CCCN(C)CC2)c([N+](=O)[O-])cc1OC`, the max response is -2.2% (inactive).
As for `CC(C)n1c(COc2ccccc2)nc2ccccc21`, the max response is 2.4% (inactive).
With `O=C(CN1CCN(c2ccc(Cl)cc2)CC1)c1ccccc1`, the max response was 5.7% (inactive).
`CCC1CCCCN1C(=S)Nc1ccc(SC(F)F)cc1` (stereo unspecified): the max response was 1.07% (inactive).
As for `O=C(Nc1nc2ccc([N+](=O)[O-])cc2s1)c1ccncc1`, the max response is 23.5% (active).
In the case of `CCOc1ccc(-n2c(SCC(=O)Nc3ccc(OC)cc3)nc3sc4c(c3c2=O)CCN(C)C4)cc1` it was -3.77% (inactive); in that of `CCOC(=O)c1ccc(NC(=O)CSc2nnc(COc3ccccc3OC)n2C)cc1`, 4.99% (inactive).
In the case of `COc1ccccc1CC(=O)Nc1ccc(S(=O)(=O)N2CCCC2)cc1` it was -4.23% (inactive).
For `Cc1ccc(Nc2nc(-c3sc(NC(=O)c4ccccc4)nc3C)cs2)cc1` the value was 8.35% (inactive); for `CCCNCc1cc(OCC)c(OCC(=O)Nc2ccccc2)cc1Br`, -0.891% (inactive).
Turning to `CCC(=O)N(Cc1cc2ccccc2[nH]c1=O)c1ccc(OC)cc1`, the max response was -1.99% (inactive).
For `CC1CN(C(=S)Nc2ccccc2F)CC(C)O1` (stereo unspecified) the value was 1.94% (inactive).
For `COc1ccc(OC)c(S(=O)(=O)N(C)CC(=O)N2CCN(c3ccccc3)CC2)c1` the value was 6.23% (inactive); for `Cc1ccc2nc(-c3ccc(NC(=O)CN(C)S(=O)(=O)c4ccccc4)cc3)sc2c1`, 41.9% (active); for `CCOC(=O)C(C)n1cnc2c(nnn2-c2ccc(F)cc2)c1=O` (stereo unspecified), 8.68% (active).
In the case of `CN(C(=O)COc1ncnc2c1cnn2-c1ccccc1)C1CCCCC1` it was 2.25% (inactive).
In the case of `CC(C)(C)SCCSC1=CC(=O)CC(c2ccccc2)C1` (stereo unspecified), the max response was 48.7% (active).
In the case of `NC(=O)c1cc(-c2cccnc2)nc2ccc(Br)cc12`, the max response is 0.502% (inactive).
For `COc1ccc(C2=NN(C(C)=O)C(c3ccccc3)C2)cc1` (stereo unspecified) the value was 20.9% (active); for `COc1cc(C(C(=O)NC2CCCC2)N(Cc2ccccc2)C(=O)c2snc(C(N)=O)c2N)ccc1O` (stereo unspecified), -3.72% (inactive).
For `COc1ccc(C)cc1NC(=O)CNCc1cccs1`, the max response was 8.07% (inactive).
For `Cc1ccc(-c2nnc(CN3CCN(C)CC3)o2)cc1` the value was 11.1% (inactive).
For `COc1cc(N=Cc2c(O)[nH]c3ccccc23)cc(OC)c1OC`, the max response is 6.65% (inactive).
For `COc1cccc(OC)c1C(=O)Nc1ccc2c(c1)n(C)c(=O)n2C` the value was -0.414% (inactive); for `COc1ccc(N(CC(=O)Nc2cccc3ccccc23)S(C)(=O)=O)c(OC)c1`, -1.55% (inactive); for `COC(=O)CCc1ccccc1S(=O)(=O)N(CCC(=O)OC)Cc1ccccc1`, -11% (inactive).
In the case of `O=S(=O)(c1ccc(Br)c2ccccc12)N1CCOCC1` it was -2.9% (inactive); in that of `S=c1[nH]nc(-c2cc(-c3ccccc3)n[nH]2)n1/N=C/c1c2ccccc2cc2ccccc12`, -3.32% (inactive).
For `COc1ccc(CNC(=O)c2c[nH]c3c(OC)cc(OC)cc3c2=O)cc1` the value was 2.74% (inactive).
Consider `Cc1c(C(=O)N2CCN(c3ccc(F)cc3)CC2)oc2c1C(=O)CCC2`, for which the max response was -3.49% (inactive).
In the case of `Cc1ccccc1NC(=O)NNC(=O)OC(C)(C)C` it was -3.59% (inactive).
In the case of `CC1CCc2c(sc3nc4n(c(=O)c23)CCS4)C1` (stereo unspecified) it was 31.9% (inactive); in that of `NC(=O)COc1ccc2c3c(c(=O)oc2c1)CCCCC3`, 12.8% (active).
In the case of `Cc1ccc(NC(=S)N(CCCN2CCC(C)CC2)Cc2ccco2)cc1` it was -1.16% (inactive).
Turning to `COC(=O)c1nc2n(n1)C(c1ccc([N+](=O)[O-])cc1)C(C(=O)Nc1ccc(Cl)cc1)=C(C)N2` (stereo unspecified), the max response is -2.4% (inactive).
In the case of `COC(=O)C1=CN(Cc2ccc(OC)c(OC)c2)C=C(C(=O)OC)C1c1cccs1` it was 8.87% (inactive); in that of `CN(CC(=O)NC1CCCCC1)S(=O)(=O)c1ccc(Br)s1`, 6.95% (inactive).
As for `NC(=O)COc1ccccc1C(=O)NC12CC3CC(CC(C3)C1)C2`, the max response was 0.476% (inactive).
For the compound `Cc1nc(N2CCOCC2)sc1C(=O)NN`, the max response was -3.93% (inactive).
In the case of `N=c1oc2ccccc2cc1C(=O)NCc1ccccc1` it was 41.3% (active); in that of `COC(=O)c1ccc(CSc2nncn2N)cc1`, 2.72% (inactive).
With `CCCNC(=O)C(=O)Nc1cc2c3c(c1)CCC(=O)N3CCC2`, the max response was -6.21% (inactive).
For `CCc1nnc(NC(=O)CCC(=O)O)s1`, the max response was -1.47% (inactive).
For `Cc1cccc(NC(=O)c2ccc3nsnc3c2)c1C` the value was 10.4% (active); for `Cc1ccc2nc(-c3ccncc3)cc(C(=O)Nc3ccc4c(c3)OCCO4)c2c1`, 7.28% (inactive); for `CC(C)=C1SC(N2CCN(c3cccc(C)c3)CC2)=NC1=O`, -1.33% (inactive).
In the case of `COc1ccc(NC(=O)CCCNC(=O)Cn2cnc3sc4c(c3c2=O)CCCC4)cc1OC` it was -1.82% (inactive).
For `COc1ccc(Cl)cc1NC(=O)c1cccc(N2C(=O)C3CC=CCC3C2=O)c1` (stereo unspecified) the value was -2.41% (inactive); for `COc1ccc(/C=C2\SC(=O)N(CCC(=O)NC3CCS(=O)(=O)C3)C2=O)cc1` (stereo unspecified), 27.8% (active).
For `COc1cccc(Nc2nnc(SCC(=O)N3CC(C)OC(C)C3)s2)c1` (stereo unspecified), the max response is 6% (inactive).
With `Cc1nn(C)c(C)c1Sc1ccccc1N`, the max response was 1.39% (inactive).
In the case of `CC(=O)N1CCN(CC(C)(C)NS(=O)(=O)c2ccc(C)cc2)CC1` it was -1.04% (inactive); in that of `CCC(NC(=O)c1cc(COc2ccc(F)c(F)c2)on1)c1ccncc1` (stereo unspecified), 33.7% (active).
In the case of `Cc1ccc(N2CCN(C(=O)c3cccs3)CC2)c(C)c1` it was 1.82% (inactive); in that of `CC(=O)CCC(=O)c1ccc2ccccc2c1`, 48.4% (active).
With `Cc1ccsc1/C=N/Nc1ccc(Cl)nn1`, the max response is 14% (active).
In the case of `Cc1ccccc1CSCC(=O)NC(=O)NC(C)(C)C` it was 9.92% (inactive); in that of `Cc1ccc(NC(=O)N2CCC(O)(c3cccnc3)CC2)cc1`, -0.6% (inactive).
As for `CN(C(=O)COc1nnc(-c2cccs2)c(-c2cccs2)n1)c1ccccc1`, the max response was 0.449% (inactive).
With `COc1ccc(C(=O)N[C@H](C(=O)NCc2ccccc2)C(C)C)cc1`, the max response was 1.24% (inactive).
In the case of `S=C(NNC(=S)NC1CC2C=CC1C2)NC1CC2C=CC1C2` (stereo unspecified) it was 9.74% (inactive).
For `Cc1cccc(CC(=O)N2CCN=C2SCc2ccc([N+](=O)[O-])cc2)c1` the value was -3.02% (inactive).
In the case of `Cc1ccc(-c2csc(-c3c[nH]c4ccccc34)n2)cc1`, the max response was 52.5% (active).
`CC(=O)C1=C(O)C(=O)N(c2ccc(S(N)(=O)=O)cc2)C1c1ccccc1F` (stereo unspecified): the max response was -0.999% (inactive).
For `CCOC(=O)c1c(/N=C/C2C(=O)CC(C)(C)CC2=O)sc(C)c1C` the value was -5.69% (inactive); for `CCOC(=O)c1c(N=CN(C)C)c(C#N)c2n1CCCC2`, -4.22% (inactive).
Take `O=c1c2cc([N+](=O)[O-])ccc2nc2n1CCC2`: the max response is -3.29% (inactive).
